The whole screen tested about 16,000 compounds, of which about 240 (1.5%) were called active. Only a selection was taken, and actives are over-represented in it overall. Values without a mark were called inactive. Rule as the data show it: active = activation above about 80%; inactive = the rest.

In this experiment the target is Sphingosine 1-phosphate receptor 1 (Homo sapiens) (UniProt P21453). The experiment in a line: S1P1 (human) receptor agonism (AID 1044). As to conditions: S1P1 agonist cell-based reporter assay; at 4.5 µM; active compounds read high. On the technique in general: A reporter such as luciferase makes a cellular process visible.
Sequence of Sphingosine 1-phosphate receptor 1 (Homo sapiens) (P21453 whole entry, looked up): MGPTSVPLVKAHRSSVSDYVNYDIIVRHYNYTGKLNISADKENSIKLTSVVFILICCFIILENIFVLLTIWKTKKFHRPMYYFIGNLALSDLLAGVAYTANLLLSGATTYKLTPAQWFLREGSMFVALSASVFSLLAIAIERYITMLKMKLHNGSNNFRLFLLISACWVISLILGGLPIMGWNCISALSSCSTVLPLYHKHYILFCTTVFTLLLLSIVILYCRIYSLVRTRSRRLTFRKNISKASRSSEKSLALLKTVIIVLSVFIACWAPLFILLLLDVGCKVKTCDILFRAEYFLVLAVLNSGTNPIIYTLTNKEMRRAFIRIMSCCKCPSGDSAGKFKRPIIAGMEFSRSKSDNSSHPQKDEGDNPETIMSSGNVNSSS
For the compound `O=C(NCc1cccnc1)c1cnc2ccccc2n1`, the activation is -2.22%.
In the case of `CC(=O)Nc1ccc(S(=O)(=O)NNc2c(Cl)cncc2Cl)cc1Cl` it was 80.4% (active).
In the case of `O=[N+]([O-])c1ccc(-c2nnnn2Cc2c(Cl)cccc2Cl)cc1` it was 38.8%.
Consider `COC(=O)C1=C(c2ccccc2)C(c2ccccc2)=C(C(=O)OC)C1=O`, for which the activation was 6.63%.
Regarding `CC(=O)c1cc([N+](=O)[O-])c(NC2CCCCC2)s1`, the activation is -14.1%.
In the case of `c1ccc2sc(-c3csc(-c4ccc5c(c4)OCCO5)n3)nc2c1` it was 7.46%.
Regarding `CCCc1c(C(=O)O)cnn1-c1ccc(Cl)cc1`, the activation was -21.8%.
In the case of `O=C(O)CC(CC(=O)O)c1ccc(C(F)(F)F)cc1` it was 0.91%.
In the case of `Cc1cc(CNC(=O)c2cc(C)n(C)n2)no1` it was 0.51%.
In the case of `COC(=O)C1=C(NNc2ccccc2)CSC1` it was 6.31%.
On to `O=C(NCc1cc2ccccc2s1)C1CN(C(c2ccccc2)c2ccccc2)C1`, for which the activation was -7.79%.
In the case of `Cc1cc2nc(C)c(C)nc2cc1C` it was -24.7%; in that of `NNC(=O)c1csc(COc2ccc(C3SCCS3)cc2)n1`, 83% (active); in that of `CC(=O)Nc1ccc(F)cc1F`, -19.4%.
In the case of `CO/N=C1\C(=O)N(C)c2ccccc21` it was -2.23%; in that of `Cc1cc(CNCC(O)C(F)(F)F)no1` (stereo not drawn), -6.99%; in that of `Cc1onc(-c2ccccc2)c1CNS(=O)(=O)c1ccc2c(c1)OCCN2C`, -10.4%.
With `CCOC(=O)NN(C(=O)OCC)c1c(C)c(C)c(C)c(C)c1C`, the activation was 6.8%.
In the case of `O=C1c2ccccc2C(=O)N1CCCN1CCN(Cc2c(F)cccc2Cl)CC1` it was -0.27%.
In the case of `COC(OC)c1ccc(C#N)c(SCC(=O)Nc2ccc(C(F)(F)F)cc2)n1` it was -16.6%.
In the case of `Cn1nc(C(C)(C)C)c(NC(=O)c2sccc2Cl)c1C(C)(C)C` it was -7.37%; in that of `COc1cc(NC(=O)COc2cc(Cl)c(Cl)cc2Cl)cc(OC)c1OC`, 22.5%.
With `CC(C)S(=O)(=O)/C(C#N)=C/c1ccccc1OC(F)(F)F`, the activation was -23.8%.
In the case of `CC1(C)CC(=O)C(N=Nc2c(F)cccc2F)=C(O)C1` it was 7.55%.
For the compound `O=C(NNC(=S)Nc1ccccc1Cl)c1ccc(OC(F)(F)F)cc1`, the activation is 91.2% (active).
In the case of `N#CCCSc1sc(=S)sc1SCCC#N` it was 2.11%.
`C/C(=N\NC(N)=S)c1cc2cc(Cl)ccc2o1`: the activation is 7.17%.
In the case of `O=C(Nc1ccc(F)cc1OC(F)(F)F)N1CCC(O)CC1` it was -2.84%; in that of `N#CC(C#N)=CNc1c(F)cccc1Cl`, 48.9%; in that of `O=c1oc2c3ccccc3c3oc(=O)sc3c2s1`, 11%.
In the case of `CN(C)c1ccc(C=Nc2ccc(S(N)(=O)=O)cc2)cc1` it was -3.85%.
In the case of `COCn1nnc2ccccc21` it was 1.03%.
Turning to `N#Cc1sccc1Br`, the activation is -1.57%.
In the case of `O=C(NNc1ccc(C(F)(F)F)cn1)c1ccccc1Cl` it was -0.55%.
Turning to `COc1ccc(/C=C(\NC(=O)c2ccccc2)C(=O)N/N=C/c2ccc3c(c2)OCO3)cc1`, the activation was 7.34%.
Consider `OC(CN1CCN(c2ccc(C(F)(F)F)cn2)CC1)c1ccc2c(c1)OCCO2` (stereo not drawn), for which the activation was 4.19%.
In the case of `N/C(=N\O)c1ccc2nonc2c1` it was 23.9%; in that of `Cn1c(=O)c(C#N)cn(-c2ccccc2)c1=O`, -15.9%; in that of `Fc1ccc(Oc2nc(Oc3ccc(F)cc3)nc(N3CCSCC3)n2)cc1`, -33.1%.
In the case of `COc1cc(-c2n[nH]c(=S)n2Cc2ccccc2)cc(OC)c1OC` it was -18.1%; in that of `CN1CCN(c2ccc(NC(=O)c3ccccc3)cc2)CC1`, 15.7%.
In the case of `COC(=O)c1cc(OC)c(OC)cc1NC(=O)c1ccccc1C(=O)O` it was 14.4%; in that of `CSC(C)C(=O)/C=C/N(C)C` (stereo not drawn), -15.9%.
In the case of `CS/C(N)=N/N=C/c1cccs1`, the activation is -0.53%.
In the case of `COc1ccc(-c2ccc(/C=N/NC(=O)CCc3ccc(O)cc3)s2)cc1` it was 76.7%; in that of `CC(C)S(=O)(=O)c1cscc1N/C=C(/C#N)C(=O)c1cccs1`, 21.3%; in that of `Clc1ccc(-c2csc(N/N=C\c3ccn[nH]3)n2)cc1`, 8.84%.
Turning to `Cc1csc(/N=C/N(C)C)c1C#N`, the activation was -3.89%.
In the case of `C/C(=N\NC(=S)Nc1cccc(F)c1)c1ccco1` it was -19.7%.
With `Cc1c(-c2cnc(NC(=O)c3ccccc3)s2)sc2ccc(Cl)cc12`, the activation was 7.33%.
In the case of `O=C(CCN1CCN(C(c2ccccc2)c2ccccc2)CC1)c1ccccc1` it was 1.07%.
In the case of `O=C(CSc1nnc(-c2ccncc2)n1Cc1ccccc1)Nc1nnc(-c2ccco2)s1` it was 4.05%; in that of `Cc1cc(Cl)ccc1NC(=S)NNC(=S)Nc1ccc(F)cc1`, 25.2%.
In the case of `O=C(NCCO)NCCSc1ccc(F)cc1` it was -13.1%.
Consider `Clc1ccc(-c2csc(-c3cnccn3)n2)s1`, for which the activation was 1.06%.
For `O=C(c1ccc(F)cc1)C1CCN(Cc2cn[nH]c2-c2ccccc2)CC1`, the activation was -8.25%.
In the case of `N#Cc1cncc(Br)c1` it was -9.98%; in that of `NNC(=O)c1cc2ccccc2s1`, 8.06%; in that of `COc1cccc(NC(=S)N(CCC#N)C2CCCCC2)c1`, -17.6%.
In the case of `Cc1ccc(Sc2cc(C)c(C)cc2N)c(C)c1` it was 10.7%; in that of `Cc1nc(C)c(-c2ccnc(-c3ccc(Cl)cc3)n2)s1`, -14.5%; in that of `COC(=O)c1sccc1NC(=S)Nc1ccc(C)cc1`, -27.1%.
In the case of `CC1(NC(=O)OCc2ccccc2)CC1NC(=O)OCc1ccccc1` (stereo not drawn) it was 11.9%; in that of `Cc1[nH]ncc1S(=O)(=O)c1ccc(Cl)cc1`, 2.45%.
Consider `Cc1ccc(S(=O)(=O)NC(=O)NCCSCc2ccco2)cc1`, for which the activation is -7.47%.
In the case of `CN(C)/C=N/NC(=O)c1nc(-c2cccc(-n3cccc3)c2)no1` it was -6.62%; in that of `N/C(=N\OC(=O)Nc1ccccc1)c1ccc(Oc2c(Cl)cncc2Cl)cc1`, 13.7%; in that of `O=C1c2ccccc2O[C@@H](c2ccccc2)[C@@H]1NC1CCCCC1`, 75.6%.
In the case of `NC(CC(=O)O)c1ccccc1` (stereo not drawn) it was 6.64%; in that of `O=C(Nc1ccc(OCc2ccccc2)cc1)OCC1CN(Cc2ccccc2)CCO1` (stereo not drawn), 43.9%; in that of `O=C(O)CSC(SCC(=O)O)c1ccc2c(c1)OCO2`, -4.07%.
In the case of `Cc1nc2cc3c(cc2s1)OCO3` it was 2.86%.
For the compound `CCOC(=O)C/C(N)=C(\C#N)C(=O)OCC`, the activation was -0.14%.
Consider `COc1ccc(CCNCC(O)Cn2ccc3ccccc32)cc1OC` (stereo not drawn), for which the activation was 5.51%.
`CCOC(=O)c1sc2ccccc2c1N`: the activation is -24.7%.
In the case of `OC(CNCCNc1nccc(C(F)(F)F)n1)COc1ccc(Cl)c(Cl)c1` (stereo not drawn) it was 15.7%; in that of `CNC(=O)NNC(=O)Cn1nnc(N2CCCCC2)n1`, -5.59%; in that of `Nc1[nH]c(=O)nc2nc[nH]c12`, -5.12%.
In the case of `COC(=O)C(C#N)c1ccc(C(F)(F)F)cc1[N+](=O)[O-]` (stereo not drawn) it was 14.5%; in that of `O=S(=O)(Oc1cccc(C(F)(F)F)c1)c1cc(S(=O)(=O)c2ccccc2)cs1`, 4.61%; in that of `NNC(=O)COc1ccc(C2SCCS2)cc1`, -2.77%.
In the case of `O=S(=O)(O)Oc1c[nH]c2ccccc12` it was -5.88%; in that of `CC(C)(C)OC(=O)n1ccc2cc(Br)ccc21`, 111% (active).
As to `Cc1nc(-c2cccnc2)nc(N2CCCN(Cc3ccc(F)cc3)CC2)c1Cl`, the activation is -19.4%.
In the case of `COc1ccc(NC(=S)Nc2ccc(OC)cc2)cc1` it was 2.11%; in that of `COc1cc(CCN=Cc2ccccc2O)c([N+](=O)[O-])cc1OC`, -11.4%; in that of `Clc1ccc(CO/N=C/c2nc3ccccc3s2)cc1`, 87% (active).
In the case of `O=c1cc(-c2ccccc2)cc(-c2ccccc2)o1` it was -7.4%.
With `CC1CC(NC(=O)/C(C#N)=C/c2ccc[nH]2)CC(C)(C)C1` (stereo not drawn), the activation is -5.85%.
In the case of `O=C(NCc1cccnc1)c1ccccc1NC(=O)c1c(F)cccc1F` it was 10.3%; in that of `CCOC(=O)NC(=S)NC12CC3CC(CC(C3)C1)C2`, -14.8%; in that of `CN(NC(=O)c1ccc(Cl)s1)c1cnn(-c2cc(Cl)cc(Cl)c2)c(=O)c1Cl`, 7.36%.
In the case of `COc1ccc(OC)c(CNC(=O)Cc2cccs2)c1` it was 2.66%; in that of `CCOC(=O)c1c(NC(=S)Nc2ccccc2)sc2c1CCN(C)C2`, -17.2%.
In the case of `O=C1NC(=O)c2cc([N+](=O)[O-])c(Sc3c(Cl)cccc3Cl)cc21` it was 16.5%.
With `Cc1nc(C(F)(F)F)ccc1NC(=O)/C=C\C(=O)O`, the activation was -31%.
In the case of `CC1(C)C=Cc2cc(-c3noc(-c4ccccc4)n3)ccc2O1` it was 96.3% (active).
In the case of `CCCCNC(=O)OCCSCCS(=O)(=O)c1ccc(Cl)cc1` it was -12.4%; in that of `S=C(NNC(=S)NC1CC2C=CC1C2)NC1CC2C=CC1C2` (stereo not drawn), -6.61%; in that of `O=S(=O)(O)c1ncccn1`, 3.74%.
In the case of `Cn1nc(-c2ccccc2)cc1N` it was -14.4%; in that of `COC(=O)c1ccsc1NC(C)=O`, -7.53%; in that of `CCCCc1c(COC)nc(-c2ccc(Cl)cc2)[nH]c1=O`, -10.5%.
For `CNC(=O)c1ccccc1Sc1ccccc1C(=O)NC`, the activation is -10.2%.
In the case of `Cc1oc(-c2ccc(Cl)cc2)cc1C(=O)N1CCOCC1` it was 6.2%.
In the case of `CC(C)(C)C(=O)Nc1c(Br)c(C2CC2)nn1-c1ccccc1` it was 4.11%; in that of `NC(=O)c1sccc1Br`, -10.4%.
In the case of `CCO/N=C\c1nn(S(C)(=O)=O)cc1Br` it was -3.43%.

The record behind these values is PubChem BioAssay AID1044 (The Scripps Research Institute Molecular Screening Center, 2008).
